The subject of assay [1] is Human papillomavirus type 1a protein E7 (residues 44-93). The assay is described as follows: HPV1a E7 fragment binders on microarrays, primary screen, biochemical, small-molecule microarray, residues 44-93, 635 nm fluorescence (AID 1108).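 Further: E7 fragment applied at 1 µg/mL in TBST for 1 h at 4 C; score combines spot fluorescence with its signal to noise ratio.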 The settings on record: small-molecule microarray binding, fluorescence 635 nm; higher = more signal.
The nature of assay [2]: modulators of HCV replicon luciferase signal, primary screen, HCV replication inhibitor project, Huh7 cells, luciferase reporter (AID 1109).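 Further: huh7 hepatoma cells harbouring a luciferase neomycin HCV replicon reporter; luciferase luminescence as measure of HCV replicon replication; test concentration not given here.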 The settings on record: 48 h, higher = more signal.
The target of assay [3] is Left-right determination factor 2 (Homo sapiens) (UniProt O00292). The assay is described as follows: LEFTY2 binders on small-molecule microarrays, primary screen, biochemical, small-molecule microarray, 635 nm fluorescence scan (AID 1110). The settings on record: LEFTY2 binding, higher = more signal.
Chain of Left-right determination factor 2 (Homo sapiens) (O00292 whole entry, looked up): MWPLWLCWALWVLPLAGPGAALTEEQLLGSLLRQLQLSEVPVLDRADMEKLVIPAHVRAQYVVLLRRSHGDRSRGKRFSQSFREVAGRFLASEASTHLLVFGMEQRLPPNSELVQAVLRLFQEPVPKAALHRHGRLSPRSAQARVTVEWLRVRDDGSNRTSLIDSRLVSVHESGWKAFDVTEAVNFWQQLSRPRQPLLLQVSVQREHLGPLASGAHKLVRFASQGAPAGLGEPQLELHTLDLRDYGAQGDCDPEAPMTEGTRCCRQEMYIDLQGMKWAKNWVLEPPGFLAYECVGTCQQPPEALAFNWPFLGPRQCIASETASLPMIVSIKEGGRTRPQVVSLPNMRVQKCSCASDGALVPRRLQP
The target in assay [4] is Calmodulin-1 (Homo sapiens) (UniProt P0DP23). The assay is described as follows: CALM1 binders on microarrays, EGTA buffer, profiling panel, biochemical, small-molecule microarray, Cy5-labelled CALM1 (AID 1111).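 Further: labelled calmodulin applied in Tris saline Tween buffer holding calcium plus EGTA and DTT.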 As to conditions: Cy5-CALM1 binding fluorescence, higher = more signal.
Assay [5] has the same target. The assay is described as follows: calcium-bound CALM1 binders on microarrays, profiling panel, artefact control for SMM control-protein annotation, biochemical, small-molecule microarray, Cy5-labelled CALM1, plus calcium (AID 1112).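 Further: score merges spot fluorescence with signal to noise from triplicate slides.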 The settings on record: Cy5-CALM1 binding fluorescence, higher = more signal.
Assay [6] can be described thus: small-molecule microarray binders of probe aWnt5a, primary screen, biochemical, biotinylated probe, 635/667 nm fluorescence (AID 1113).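 Further: score merges 667 nm fluorescence intensity with signal-to-noise per printed feature.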 As to conditions: higher = more signal.
Assay [7] can be described thus: small-molecule microarray binders of probe aShh, primary screen, biochemical, biotinylated probe, 635/667 nm fluorescence (AID 1114).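 Further: probe is biotin-labelled aShh protein from a stem cell growth factor screen; measures binding of labelled protein to compounds printed on the slide; score merges feature fluorescence at 667 nm with signal-to-noise.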 The settings on record: higher = more signal.
A short description of assay [8]: small-molecule microarray binders of probe aNog, primary screen, biochemical, biotinylated probe, 635/667 nm fluorescence (AID 1115).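 Further: probe is biotinylated aNog protein used at 0.15 µg/mL for 1 h at 4 C; z-score combines 667 nm fluorescence of each spot with its signal to noise.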 The settings on record: higher = more signal.
Assay [9] concerns the target Torsin-1A-interacting protein 1 (Homo sapiens) (UniProt Q5JTV8). The assay is described as follows: LAP1 binders from COS7 cell lysate, primary screen, small-molecule microarray, 635/667 nm fluorescence (AID 1116). The settings on record: COS7-hLAP1 lysate binding, 635 nm fluorescence, higher = more signal.
The target in assay [10] is Alpha-bungarotoxin (Bungarus multicinctus) (UniProt P60615). The assay is described as follows: alpha-bungarotoxin binders on microarray, profiling panel, artefact control for SMM control protein annotation, biochemical, small-molecule microarray, Alexa647 label, 635/667 nm fluorescence (AID 1117). As to conditions: alpha-BTX-A647 binding fluorescence, higher = more signal.
Chain of Alpha-bungarotoxin (Bungarus multicinctus) (P60615 whole entry, looked up): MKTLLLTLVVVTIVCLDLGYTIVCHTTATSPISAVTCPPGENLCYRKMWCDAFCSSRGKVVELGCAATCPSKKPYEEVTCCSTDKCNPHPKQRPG

The target in assay [11] is Albumin (Bos taurus) (UniProt P02769). The assay is described as follows: bovine serum albumin binders on microarray, profiling panel, artefact control for SMM control protein annotation, biochemical, small-molecule microarray, Alexa647 label, 635/667 nm fluorescence (AID 1118).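 Further: score merges 667 nm emission intensity and signal-to-noise per printed compound spot.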 The settings on record: BSA-A647 binding, fluorescence 635 nm, higher = more signal.
Chain of Albumin (Bos taurus) (P02769 whole entry, looked up): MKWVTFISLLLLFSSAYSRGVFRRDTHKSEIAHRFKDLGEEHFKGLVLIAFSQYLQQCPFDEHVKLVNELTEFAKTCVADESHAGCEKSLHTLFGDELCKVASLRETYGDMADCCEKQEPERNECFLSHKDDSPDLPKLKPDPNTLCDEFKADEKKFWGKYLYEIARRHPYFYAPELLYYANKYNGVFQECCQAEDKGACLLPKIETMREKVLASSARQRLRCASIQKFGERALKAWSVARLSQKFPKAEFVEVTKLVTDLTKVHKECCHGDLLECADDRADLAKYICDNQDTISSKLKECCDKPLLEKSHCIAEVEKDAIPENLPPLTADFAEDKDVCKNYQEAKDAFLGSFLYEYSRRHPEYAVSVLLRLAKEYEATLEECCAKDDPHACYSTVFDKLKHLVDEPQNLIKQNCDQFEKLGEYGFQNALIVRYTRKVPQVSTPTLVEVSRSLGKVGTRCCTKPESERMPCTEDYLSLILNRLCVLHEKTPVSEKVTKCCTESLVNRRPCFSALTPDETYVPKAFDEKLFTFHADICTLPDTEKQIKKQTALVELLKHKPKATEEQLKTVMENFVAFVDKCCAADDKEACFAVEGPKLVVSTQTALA
Assay [12] in a line: small-molecule microarray binders of probe aXIP, primary screen, biochemical, NeuroSMM set, 635/667 nm fluorescence (AID 1119).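 Further: probe is the protein aXip251-270 applied at 1 µg/mL to compound-printed slides; binding of probe to printed compounds measured as 667 nm fluorescence plus signal to noise.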 As to conditions: higher = more signal, called active from +8 up or from −8 down.
The nature of assay [13]: small-molecule binders of probe aNOTCH3, primary screen, biochemical, small-molecule microarray, 635/667 nm fluorescence (AID 1120).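 Further: probe is a biotin-tagged antibody raised against NOTCH3 rather than NOTCH3 protein; score merges spot fluorescence near 667 nm with spot signal to noise.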 The settings on record: higher = more signal.
The nature of assay [14]: small-molecule binders of probe aNOTCH2, primary screen, biochemical, small-molecule microarray, 635/667 nm fluorescence (AID 1121).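 Further: score merges feature fluorescence read at 667 nm with its signal to noise.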 The settings on record: higher = more signal.
Assay [15] concerns the target Carbonic anhydrase 2 (Homo sapiens) (UniProt P00918). The assay is described as follows: CAII small-molecule binders, profiling panel, biochemical, small-molecule microarray, Alexa647-labelled CAII (AID 1122). The settings on record: CAII-A647 binding fluorescence, higher = more signal.
A short description of assay [16]: COS7 lysate on small-molecule microarray, probe aHis, 635 nm (AID 1123).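 Further: z-score combines 667nm fluorescence intensity with signal-to-noise per printed compound spot.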 The settings on record: COS7 cell lysate, fluorescence, higher = more signal.
A short description of assay [17]: compound binding in COS7 lysate, probe aLAP1, primary screen, cell lysate, small-molecule microarray (AID 1124).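 Further: lysate comes from COS7 cells expressing LAP1 and is applied at 0.3 µg/mL; score merges spot fluorescence near 667 nm with signal-to-noise over triplicate slides.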 As to conditions: probe aLAP1, fluorescence, higher = more signal.
Assay [18] relates to Sam68 (KHDRBS1). The assay is described as follows: Sam68 small-molecule binders, primary screen, biochemical, small-molecule microarray, 635 nm fluorescence (AID 1125).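 Further: score merges 667 nm channel intensity with signal to noise over triplicate slides.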 The settings on record: small-molecule microarray binding, higher = more signal.
For assay [19], the system named is Chordin-like protein 2 (CHRDL2). The assay is described as follows: CHRDL2 small-molecule binders, primary screen, biochemical, small-molecule microarray, 635 nm fluorescence (AID 1126).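 Further: printed compound slides probed with Chrdl2 protein at 4 µg/mL for 1 h at 4 C; score merges 667 nm emission intensity with signal to noise over three replicate slides.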 As to conditions: small-molecule microarray binding, fluorescence 635 nm; higher = more signal.
The target in assay [20] is Concanavalin-A (Canavalia ensiformis) (UniProt P02866). The assay is described as follows: ConA small-molecule binders, primary screen, artefact control for SMM control protein annotation, biochemical, small-molecule microarray, Alexa647 label, 635 nm (AID 1127).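 Further: z combines 667 nm emission intensity with signal-to-noise across three replicate slides.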 As to conditions: ConA-A647 binding fluorescence, higher = more signal.
Chain of Concanavalin-A (Canavalia ensiformis) (P02866 whole entry, looked up): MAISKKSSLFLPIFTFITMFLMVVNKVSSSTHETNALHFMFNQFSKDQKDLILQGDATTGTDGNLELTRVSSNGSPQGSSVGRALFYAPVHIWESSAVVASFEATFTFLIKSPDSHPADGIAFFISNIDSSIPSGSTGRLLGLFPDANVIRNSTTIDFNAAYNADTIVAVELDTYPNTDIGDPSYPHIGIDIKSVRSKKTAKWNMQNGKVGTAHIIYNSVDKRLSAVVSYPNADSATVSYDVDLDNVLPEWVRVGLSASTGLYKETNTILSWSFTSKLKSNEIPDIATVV

This is an account of results in PubChem BioAssay.

Active and inactive are the calls of the source.

Chain of Torsin-1A-interacting protein 1 (Homo sapiens) (Q5JTV8 whole entry, looked up): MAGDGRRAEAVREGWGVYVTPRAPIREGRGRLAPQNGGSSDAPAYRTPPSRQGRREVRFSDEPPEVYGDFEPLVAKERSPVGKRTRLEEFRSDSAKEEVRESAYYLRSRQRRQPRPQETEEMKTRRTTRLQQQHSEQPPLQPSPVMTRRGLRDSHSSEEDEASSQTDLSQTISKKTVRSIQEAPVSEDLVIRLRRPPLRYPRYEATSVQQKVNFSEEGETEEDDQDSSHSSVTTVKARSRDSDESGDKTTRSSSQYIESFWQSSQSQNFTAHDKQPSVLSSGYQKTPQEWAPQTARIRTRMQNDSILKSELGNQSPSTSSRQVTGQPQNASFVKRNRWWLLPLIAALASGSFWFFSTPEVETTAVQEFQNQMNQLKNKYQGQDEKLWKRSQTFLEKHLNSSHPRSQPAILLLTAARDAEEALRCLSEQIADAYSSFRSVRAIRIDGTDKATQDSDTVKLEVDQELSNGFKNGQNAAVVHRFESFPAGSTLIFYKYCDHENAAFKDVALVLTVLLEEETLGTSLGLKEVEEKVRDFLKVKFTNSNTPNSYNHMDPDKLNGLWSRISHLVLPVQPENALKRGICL

As to `COCCCNC(=O)[C@@]1(Cc2ccccc2I)c2ccccc2C(=O)N(Cc2ccccc2)[C@H]1c1ccc(CO)cc1`, the composite z-score in assay [1] is 0.609; in assay [3], -2.53; in assay [4], -0.387; in [5], 0.239; in assay [6], -0.232; in assay [7] it was -0.0146. Besides, the composite z-score in [8] is 0.0327; in assay [9], 0.258; in assay [10] it was -1.4; in assay [11] it was -1.09; in [13] it was -0.265; in [14], -0.162. For the same compound, the composite z-score in assay [15] was 0.574; in assay [16] it was 0.817; in [17] it was -0.665; in assay [18], 0.337; in assay [19], -1.47; in assay [20], -1.3. The z-score in assay [2] is -1.38. Besides, the composite Z-score in [12] was -0.0662 (inactive).
On to `COc1c(C)cc(-c2cc3c(c(-c4ccccc4)n2)[Si](C(C)C)(C(C)C)O[C@H]3c2ccccc2)cc1C`, for which the composite z-score in [1] is -0.217; in assay [3], -0.009; in [4] it was -0.0867; in assay [5], -0.24; in [6], -0.006; in assay [7], -0.147. Besides, the composite z-score in [8] is -0.482; in [9], 0.38; in [10], 0.614; in assay [11] it was -0.102; in [13], -0.0343; in assay [14], -0.154. In addition, the composite z-score in assay [15] was -0.0516; in [16] it was 0.0732; in [17], -0.325; in assay [18], 0.111; in [19], 0.613; in assay [20], 0.124. This compound also returned a z-score in [2] of -0.526. Moreover, in assay [12], the composite Z-score was -0.322 (inactive).
Regarding `[N-]=[N+]=Nc1ccccc1[C@H]1OC(c2ccc(OCCCO)cc2)=N[C@@]1(CCS(=O)(=O)c1ccccc1)C(=O)N1CCOCC1`, the composite z-score worked out at 0.946 in assay [1]; 0.52 in [3]; 2.15 in [4]; 1.24 in [5]; 0.318 in assay [6]; 1.39 in assay [7]. Further, the composite z-score in [8] came to 1.28; in assay [9], 2.1; in [10], 3.35; in [11] it was 1.08; in assay [13] it was 0.586; in assay [14], 0.358. Besides, the composite z-score is 0.522 in [15]; 2.65 in [16]; 0.603 in assay [17]; 1.3 in [18]; -0.409 in assay [19]; 1.22 in [20]. The compound further registered a z-score in assay [2] of 0.384. Moreover, the composite Z-score in [12] was 1.23 (inactive).
With `COc1ccc([Si](C)(C)[C@@H]2[C@@H](CC(=O)N3Cc4ccccc4C[C@H]3CO)O[C@]3(C(=O)N(Cc4cccc(N5C(=O)COc6ccccc65)c4)c4ccccc43)[C@H]2C)cc1`, the composite z-score in assay [1] was 1.2; in assay [3], 0.806; in [4], 1.39; in assay [5], 0.0626; in assay [6] it was -0.103; in assay [7], -0.214. Further, the composite z-score in [8] was -0.253; in assay [9], 0.875; in assay [10], 0.875; in assay [11], 0.566; in [13] it was 0.0905; in [14] it was -0.177. The composite z-score amounted to 0.423 in assay [15]; 0.629 in [16]; 0.344 in [17]; 1.07 in assay [18]; 0.692 in assay [19]; 1.11 in [20]. In assay [2], this compound registered a z-score of -3.61. Besides, in [12], the composite Z-score is 1.33 (inactive).
On to `CCCC[C@H]1OB(O)C[C@H]2C1=C(C)Cn1c(=O)n(-c3ccccc3)c(=O)n12`, for which the composite z-score in [1] is 0.422; in [3] it was 0.648; in assay [4], -0.305; in [5] it was -0.406; in assay [6], -0.215; in [7], -0.0035. Besides, the composite z-score in [8] is -0.426; in assay [9] it was 0.363; in assay [10], -0.149; in assay [11], 0.242; in assay [13], -0.236; in [14] it was -0.177. Also, the composite z-score is -0.159 in [15]; 0.549 in [16]; 0.144 in assay [17]; 0.401 in assay [18]; 0.77 in assay [19]; 0.0577 in [20]. In addition, the z-score in assay [2] is -0.759. In [12], the composite Z-score was -0.426 (inactive).
